Experimental data reported in PubChem BioAssay AID1159580 (chemical genetic matrix, 2015).
In all, about 5,500 compounds went through this assay and about 2,000 (36%) were called active. Roughly 18% stayed inconclusive and do not appear here. Rule as the data show it: active = normalized growth mostly below about 0.91 (no sharp cut-off); inconclusive = no clear call, values can overlap the other calls; inactive = mostly above about 0.92. This is one part of the list.

Assay: chemical genetic growth profiling, strain panel (AID 1159580);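 also: tested at 20 µM; growth read once vehicle control cultures reached saturation at 30 °C; 1 = growth at the plate median or of vehicle wells; lower values mean less growth of the strain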
Settings: growth OD

Measured: normalized growth

Cc1cc(-c2ccccc2)nnc1NCCN1CCOCC1
inactive: S. cerevisiae deletion strains, locus YJR075W, strain HOC1, stronger effect = lower value 0.997 | S. cerevisiae deletion strains, locus YKL009W, strain mrt4, stronger effect = lower value 1.08 | S. cerevisiae deletion strains, locus YKL068W, stronger effect = lower value 0.969 | S. cerevisiae deletion strains, locus YKL085W, strain MDH1 (second series), stronger effect = lower value 1 | S. cerevisiae deletion strains, locus YKL085W, strain MDH1, stronger effect = lower value 1 | S. cerevisiae deletion strains, locus YKL160W, strain elf1, stronger effect = lower value 0.966 | S. cerevisiae deletion strains, locus YKL190W, strain CNB1, stronger effect = lower value 1 | S. cerevisiae deletion strains, locus YKR001C, strain vps1, stronger effect = lower value 0.98 | S. cerevisiae deletion strains, locus YKR026C, strain gcn3, stronger effect = lower value 0.995 | S. cerevisiae deletion strains, locus YKR091W, strain srl3, stronger effect = lower value 0.995 | S. cerevisiae deletion strains, locus YLL001W, strain dnm1, stronger effect = lower value 0.976 | S. cerevisiae deletion strains, locus YLL026W, stronger effect = lower value 0.992 | S. cerevisiae deletion strains, locus YLL041C, strain sdh2, stronger effect = lower value 0.988 | S. cerevisiae deletion strains, locus YLR027C, strain aat2, stronger effect = lower value 0.989 | S. cerevisiae deletion strains, locus YLR039C, strain RIC1, stronger effect = lower value 0.999 | S. cerevisiae deletion strains, locus YLR058C, strain SHM2, stronger effect = lower value 1.01 | S. cerevisiae deletion strains, locus YLR102C, strain apc9, stronger effect = lower value 0.968 | S. cerevisiae deletion strains, locus YLR113W, strain HOG1, stronger effect = lower value 0.964 | S. cerevisiae deletion strains, locus YLR221C, strain rsa3, stronger effect = lower value 0.989 | S. cerevisiae deletion strains, locus YLR258W, strain gsy2, stronger effect = lower value 0.995 | S. cerevisiae deletion strains, locus YLR262C, strain YPT6 (second series), stronger effect = lower value 0.98 | S. cerevisiae deletion strains, locus YLR262C, strain YPT6, stronger effect = lower value 1.04 | S. cerevisiae deletion strains, locus YLR268W, strain sec22, stronger effect = lower value 0.946 | S. cerevisiae deletion strains, locus YLR320W, strain mms22, stronger effect = lower value 0.984 | S. cerevisiae deletion strains, locus YLR330W, strain CHS5, stronger effect = lower value 0.999 | S. cerevisiae deletion strains, locus YLR342W, strain FKS1 (second series), stronger effect = lower value 1.07 | S. cerevisiae deletion strains, locus YLR342W, strain FKS1, stronger effect = lower value 0.983 | S. cerevisiae deletion strains, locus YLR357W, strain rsc2, stronger effect = lower value 0.975 | S. cerevisiae deletion strains, locus YLR370C, strain arc18, stronger effect = lower value 0.986 | S. cerevisiae deletion strains, locus YLR371W, strain rom2, stronger effect = lower value 0.967 | S. cerevisiae deletion strains, locus YLR384C, strain iki3, stronger effect = lower value 0.976 | S. cerevisiae deletion strains, locus YLR418C, strain cdc73, stronger effect = lower value 0.998 | S. cerevisiae deletion strains, locus YML016C, strain PPZ1, stronger effect = lower value 1.02 | S. cerevisiae deletion strains, locus YML032C, strain rad52, stronger effect = lower value 0.974 | S. cerevisiae deletion strains, locus YML120C, strain ndi1, stronger effect = lower value 0.972 | S. cerevisiae deletion strains, locus YML124C, strain tub3, stronger effect = lower value 0.978 | S. cerevisiae deletion strains, locus YMR058W, strain fet3, stronger effect = lower value 0.988 | S. cerevisiae deletion strains, locus YMR078C, strain ctf18, stronger effect = lower value 0.978 | S. cerevisiae deletion strains, locus YMR125W, strain sto1, stronger effect = lower value 0.972 | S. cerevisiae deletion strains, locus YMR129W, stronger effect = lower value 0.989 | S. cerevisiae deletion strains, locus YMR205C, strain PFK2, stronger effect = lower value 0.965 | S. cerevisiae deletion strains, locus YMR223W, strain ubp8, stronger effect = lower value 1.02 | S. cerevisiae deletion strains, locus YMR231W, strain pep5, stronger effect = lower value 0.998 | S. cerevisiae deletion strains, locus YMR263W, strain SAP30, stronger effect = lower value 0.997 | S. cerevisiae deletion strains, locus YMR307W, strain GAS1, stronger effect = lower value 1.04 | S. cerevisiae deletion strains, locus YNL067W, strain RPL9B, stronger effect = lower value 0.985 | S. cerevisiae deletion strains, locus YNL071W, strain lat1, stronger effect = lower value 0.987 | S. cerevisiae deletion strains, locus YNL128W, strain TEP1, stronger effect = lower value 0.995 | S. cerevisiae deletion strains, locus YNL153C, strain GIM3, stronger effect = lower value 1.01 | S. cerevisiae deletion strains, locus YNL183C, strain NPR1, stronger effect = lower value 0.931 | S. cerevisiae deletion strains, locus YNL209W, strain ssb2, stronger effect = lower value 0.991 | S. cerevisiae deletion strains, locus YNL233W, strain BNI4, stronger effect = lower value 1.01 | S. cerevisiae deletion strains, locus YNL248C, strain rpa49, stronger effect = lower value 0.985 | S. cerevisiae deletion strains, locus YNL250W, strain rad50, stronger effect = lower value 0.98 | S. cerevisiae deletion strains, locus YNL271C, strain bni1, stronger effect = lower value 0.968 | S. cerevisiae deletion strains, locus YNL298W, strain CLA4, stronger effect = lower value 0.977 | S. cerevisiae deletion strains, locus YNL307C, strain MCK1, stronger effect = lower value 0.993 | S. cerevisiae deletion strains, locus YNL322C, strain KRE1 (second series), stronger effect = lower value 0.981 | S. cerevisiae deletion strains, locus YNL322C, strain KRE1, stronger effect = lower value 0.994 | S. cerevisiae deletion strains, locus YNR049C, strain mso1, stronger effect = lower value 0.982 | S. cerevisiae deletion strains, locus YNR052C, strain pop2, stronger effect = lower value 0.973 | S. cerevisiae deletion strains, locus YOL006C, strain TOP1, stronger effect = lower value 0.959 | S. cerevisiae deletion strains, locus YOL012C, strain htz1 0.852 | S. cerevisiae deletion strains, locus YOL147C, strain pex11, stronger effect = lower value 0.977 | S. cerevisiae deletion strains, locus YOR001W, strain rrp6, stronger effect = lower value 0.986 | S. cerevisiae deletion strains, locus YOR061W, strain CKA2, stronger effect = lower value 1.01 | S. cerevisiae deletion strains, locus YOR069W, strain VPS5, stronger effect = lower value 1.01 | S. cerevisiae deletion strains, locus YOR070C, strain gyp1, stronger effect = lower value 0.993 | S. cerevisiae deletion strains, locus YOR080W, strain dia2, stronger effect = lower value 0.987 | S. cerevisiae deletion strains, locus YOR083W, strain WHI5, stronger effect = lower value 0.968 | S. cerevisiae deletion strains, locus YOR106W, strain vam3, stronger effect = lower value 0.961 | S. cerevisiae deletion strains, locus YOR136W, strain idh2, stronger effect = lower value 0.978 | S. cerevisiae deletion strains, locus YOR144C, strain elg1, stronger effect = lower value 0.967 | S. cerevisiae deletion strains, locus YOR184W, strain ser1, stronger effect = lower value 0.982 | S. cerevisiae deletion strains, locus YOR231W, strain MKK1, stronger effect = lower value 0.971 | S. cerevisiae deletion strains, locus YOR265W, strain rbl2, stronger effect = lower value 0.995 | S. cerevisiae deletion strains, locus YOR270C, strain vph1, stronger effect = lower value 0.965 | S. cerevisiae deletion strains, locus YOR290C, strain snf2, stronger effect = lower value 0.991 | S. cerevisiae deletion strains, locus YOR316C, strain cot1, stronger effect = lower value 0.953 | S. cerevisiae deletion strains, locus YPL051W, strain arl3, stronger effect = lower value 0.985 | S. cerevisiae deletion strains, locus YPL055C, strain LGE1, stronger effect = lower value 1 | S. cerevisiae deletion strains, locus YPL078C, strain atp4, stronger effect = lower value 0.989 | S. cerevisiae deletion strains, locus YPL106C, strain sse1, stronger effect = lower value 0.959 | S. cerevisiae deletion strains, locus YPL240C, strain hsp82, stronger effect = lower value 1 | S. cerevisiae deletion strains, locus YPL241C, strain CIN2, stronger effect = lower value 1.01 | S. cerevisiae deletion strains, locus YPL256C, strain CLN2, stronger effect = lower value 0.945 | S. cerevisiae deletion strains, locus YPR119W, strain clb2, stronger effect = lower value 0.98 | S. cerevisiae deletion strains, locus YPR141C, strain kar3, stronger effect = lower value 0.971 | S. cerevisiae deletion strains, locus YPR163C, strain tif3, stronger effect = lower value 0.982 | S. cerevisiae deletion strains, locus YPR167C, strain met16, stronger effect = lower value 0.97 | S. cerevisiae deletion strains, strain wtn01, stronger effect = lower value 0.982 | S. cerevisiae strains, strain wild type, stronger effect = lower value 1.01
